Reference: PubChem BioAssay AID1159580 (chemical genetic matrix, 2015)
Several values for one entry are separate records, joined by “and”; a condition that tells them apart may be missing. Equal values may be shown once. About 2,000 (36%) of roughly 5,500 compounds were called active. About 18% were inconclusive and are not listed. Rule as the data show it: active = normalized growth mostly below about 0.91 (no sharp cut-off); inconclusive = no clear call, values can overlap the other calls; inactive = mostly above about 0.92. The list shows a part of the results.

Experiment: chemical genetic growth profiling, strain panel (AID 1159580);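 also: tested at 20 µM; growth read once vehicle control cultures reached saturation at 30 °C; 1 = growth at the plate median or of vehicle wells; lower values mean less growth of the strain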
Details: S. cerevisiae deletion strains, growth OD

Measured: normalized growth

NC1C[C@H]1c1ccccc1 (stereo partly specified)
inactive: locus YAL013W, strain DEP1, stronger effect = lower value 1.01 | locus YAL021C, strain ccr4, stronger effect = lower value 1 | locus YAL026C, strain drs2, stronger effect = lower value 0.985 | locus YAL030W, strain snc1, stronger effect = lower value 0.985 | locus YBL061C, strain skt5, stronger effect = lower value 0.991 | locus YBR009C, strain hhf1, stronger effect = lower value 1 | locus YBR021W, strain FUR4, stronger effect = lower value 0.983 | locus YBR023C, strain chs3, stronger effect = lower value 0.983 | locus YBR171W, strain sec66, stronger effect = lower value 0.978 | locus YBR229C, strain ROT2, stronger effect = lower value 1 | locus YBR231C, strain swc5, stronger effect = lower value 0.98 | locus YBR279W, strain paf1, stronger effect = lower value 0.985 | locus YCL011C, strain gbp2, stronger effect = lower value 0.977 | locus YCL016C, strain dcc1, stronger effect = lower value 0.981 | locus YCL029C, strain bik1, stronger effect = lower value 0.978 | locus YCL069W, strain vba3, stronger effect = lower value 0.992 | locus YCR088W, strain abp1, stronger effect = lower value 0.992 | locus YDL005C, strain med2, stronger effect = lower value 0.953 | locus YDL035C, strain GPR1, stronger effect = lower value 1.01 | locus YDL040C, strain nat1, stronger effect = lower value 0.976 | locus YDL074C, strain BRE1, stronger effect = lower value 0.999 | locus YDL101C, strain DUN1, stronger effect = lower value 1 | locus YDL134C, strain PPH21, stronger effect = lower value 1.01 | locus YDL185W, strain tfp1, stronger effect = lower value 0.985 | locus YDL192W, strain arf1, stronger effect = lower value 0.995 | locus YDR001C, strain nth1, stronger effect = lower value 0.985 | locus YDR069C, strain doa4, stronger effect = lower value 0.98 | locus YDR101C, strain arx1, stronger effect = lower value 0.977 | locus YDR137W, strain rgp1, stronger effect = lower value 0.986 | locus YDR150W, strain NUM1, stronger effect = lower value 1 | locus YDR159W, strain sac3, stronger effect = lower value 0.984 | locus YDR162C, strain NBP2, stronger effect = lower value 1.01 | locus YDR195W, strain ref2 0.974 | locus YDR297W, strain sur2, stronger effect = lower value 1 | locus YDR318W, strain mcm21, stronger effect = lower value 0.972 | locus YDR334W, strain swr1, stronger effect = lower value 0.993 | locus YDR335W, strain msn5, stronger effect = lower value 0.997 | locus YDR388W, stronger effect = lower value 0.979 | locus YDR392W, strain spt3, stronger effect = lower value 0.991 | locus YDR502C, strain sam2, stronger effect = lower value 0.979 | locus YEL003W, strain gim4, stronger effect = lower value 0.993 | locus YEL037C, strain rad23, stronger effect = lower value 0.989 | locus YEL061C, strain CIN8 (second series), stronger effect = lower value 0.977 | locus YEL061C, strain CIN8, stronger effect = lower value 1.01 | locus YER015W, strain faa2, stronger effect = lower value 0.99 | locus YER016W, strain bim1, stronger effect = lower value 1.01 | locus YER110C, stronger effect = lower value 0.989 | locus YER111C, strain swi4, stronger effect = lower value 0.959 | locus YER155C, strain BEM2 (second series), stronger effect = lower value 0.976 | locus YER155C, strain BEM2, stronger effect = lower value 0.995 | locus YER167W, strain BCK2, stronger effect = lower value 1.01 | locus YFR010W, strain ubp6, stronger effect = lower value 1.04 | locus YGL078C, strain dbp3, stronger effect = lower value 0.973 | locus YGL086W, strain mad1, stronger effect = lower value 0.988 | locus YGL167C, strain pmr1, stronger effect = lower value 0.985 | locus YGL173C, strain kem1, stronger effect = lower value 0.991 | locus YGL227W, strain vid30, stronger effect = lower value 0.979 | locus YGL240W, strain doc1, stronger effect = lower value 0.991 | locus YGL248W, strain PDE1, stronger effect = lower value 1 | locus YGL253W, strain hxk2, stronger effect = lower value 0.985 | locus YGR078C, strain PAC10, stronger effect = lower value 0.989 | locus YGR135W, strain pre9, stronger effect = lower value 0.974 | locus YGR229C, strain SMI1, stronger effect = lower value 0.997 | locus YGR252W, strain gcn5, stronger effect = lower value 0.919 | locus YHR013C, strain ard1, stronger effect = lower value 0.962 | locus YHR027C, strain rpn1, stronger effect = lower value 0.995 | locus YHR030C, strain SLT2, stronger effect = lower value 1 and 0.953 | locus YHR079C, strain IRE1 (second series), stronger effect = lower value 0.975 | locus YHR079C, strain IRE1, stronger effect = lower value 0.983 | locus YHR094C, strain hxt1, stronger effect = lower value 0.989 | locus YHR129C, strain ARP1, stronger effect = lower value 1.01 | locus YHR142W, strain chs7, stronger effect = lower value 0.967 | locus YHR200W, strain rpn10, stronger effect = lower value 0.976 | locus YIL066C, strain RNR3, stronger effect = lower value 1.01 | locus YIL073C, strain SPO22, stronger effect = lower value 1.01 | locus YIL125W, strain kgd1, stronger effect = lower value 0.986 | locus YIR030C, strain dcg1, stronger effect = lower value 0.988 | locus YJL092W, strain hpr5, stronger effect = lower value 0.992 | locus YJL095W, strain BCK1 (second series), stronger effect = lower value 1 | locus YJL095W, strain BCK1, stronger effect = lower value 1.01 and 0.965 | locus YJL115W, strain asf1, stronger effect = lower value 0.976 | locus YJL129C, strain trk1, stronger effect = lower value 0.963 | locus YJL134W, strain LCB3, stronger effect = lower value 1 | locus YJL154C, strain vps35, stronger effect = lower value 0.973 | locus YJL164C, strain tpk1, stronger effect = lower value 0.999 | locus YJL166W, strain qcr8, stronger effect = lower value 1.01 | locus YJL168C, strain set2, stronger effect = lower value 0.983 | locus YJL187C, strain SWE1 (second series), stronger effect = lower value 1.01 | locus YJL187C, strain SWE1, stronger effect = lower value 0.992 | locus YJR043C, strain POL32, stronger effect = lower value 0.995 | locus YJR066W, strain TOR1, stronger effect = lower value 0.931
